# Activity calls are given as the source filed them. The calls were made as follows: active = hit-call score of the fitted dose curve at least 0.9, where 1 is the maximum; inconclusive = response in the unintended direction; inactive = score below 0.9.
# System: rat CYP2C6, gene 293989
# Experiment: NVS_ADME_rCYP2C6: NovaScreen (NVS) CYP450-related Enzyme Activity (ADME) Assay for rat CYP2C6 (AID 2283120)
# Protocol: NVS_ADME_rCYP2C6 is a biochemical, single-readout assay that uses extracted gene-proteins in a cell-free assay. Measurements were taken 1 hour after chemical dosing in a 96-well plate.NVS_ADME_rCYP2C6 is one of one assay component(s) measured or calculated from the NVS_ADME_rCYP2C6 assay. It is designed to make measurements of enzyme activity, a form of enzyme reporter, as detected with fluorescence intensity signals by Fluorescence technology.Data from the assay component NVS_ADME_rCYP2C6 was analyzed into 1 assay endpoint. This assay endpoint, NVS_ADME_rCYP2C6, was analyzed in the positive analysis fitting direction relative to Acetonitrile as the negative control and baseline of activity. Using a type of enzyme reporter, loss-of-signal activity can be used to understand changes in the enzymatic activity as they relate to the gene Cyp2c6v1. Furthermore, this assay endpoint can be referred to as a primary readout, because this assay has produced multiple assay endpoints where this one serves a enzymatic activity function. To generalize the intended target to other relatable targets, this assay endpoint is annotated to the cyp intended target family, where the subfamily is xenobiotic metabolism.
# Binding assays used specific radioligands (tritiated, iodinated) with non-radioactive competitive displacement ligands in agonist or antagonist protocols (as indicated) and various reference compounds and inhibitors to titrate specific binding to receptors and transporters. Most enzyme assays (CYPs, kinases, phosphatases, proteases, HDACs) used recombinant protein and specific substrates (fluorescence mostly, some colorimetric and radioactive) and inhibitors, followed by a biochemical separation of substrate and product. All assays for the biochemical HTS were initially run in duplicate at a single concentration (10 uM for CYP450 assays and 25 uM for all others). Assay-chemical combinations meeting a pre-defined threshold (e.g., 30% inhibition and other criteria defined below) were then run in singleton concentration-response format with maximum concentration of 20 uM for CYPs and 50 uM for all others. Each assay was run with positive and negative controls, and concurrent controls on every plate. The follow-up (secondary) screen tested active chemical-pairs in concentration series, as well as a few additional assays not tested in the primary screen, some selected negative inactives, and several cases re-run in the concentration series for confirmatory purposes.
row,Compound,AC50
1,CCOP(=S)(OCC)Oc1nc(Cl)n(C(C)C)n1,0.837 µM (active)
2,CCNP(=S)(OC)O/C(C)=C/C(=O)OC(C)C (configuration not stated),0.151 µM (active)
3,CO/N=C(/C1=NOCCO1)c1ccccc1Oc1ncnc(Oc2ccccc2Cl)c1F,1.74 µM (active)
4,COP(=S)(OC)Oc1ccc([N+](=O)[O-])c(C)c1,0.177 µM (active)
5,CCCCC(O)(Cn1cncn1)c1ccc(Cl)cc1Cl (configuration not stated),3.59 µM (active)
6,CSC(=O)c1c(C(F)F)nc(C(F)(F)F)c(C(=O)SC)c1CC(C)C,2.99 µM (active)
7,CCN(CC)c1nc(C)cc(OP(=S)(OC)OC)n1,0.723 µM (active)
8,COP(=S)(OC)SCn1nnc2ccccc2c1=O,0.634 µM (active)
9,CCN(CC)C(=O)C(C)Oc1cccc2ccccc12 (configuration not stated),4.21 µM (active)
10,CC(C)NC(=O)N1CC(=O)N(c2cc(Cl)cc(Cl)c2)C1=O,2.38 µM (active)
11,COC(=O)c1c(C(F)F)nc(C(F)(F)F)c(C2=NCCS2)c1CC(C)C,3.59 µM (active)
12,CCCCOCN(C(=O)CCl)c1c(CC)cccc1CC,3.34 µM (active)

# — PubChem BioAssay (EPA / NIEHS)
